What is called inhibition is the share of the control response that was lost under treatment.

Molecules are shown by their SMILES. For part of these data: Results with a measured potency or affinity are listed apart. Activity calls are given as the source filed them.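 The calls were made as follows, unless noted: active = calcium signal ratio cut to more than 3 SD under the fully stimulated control mean yet still positive, in both repeats and the primary screen; inactive = the rest.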

Our source for the outcome, potentiation and inhibition values is PubChem BioAssay.

In test [1] the test system is TRPC4 beta (transient receptor potential cation channel C4), mouse. In words: activators of mouse TRPC4 channel, confirmation, cell-based, Fluo4 calcium, HEK293 TRPC4beta/mu-opioid, duplicates, 10 µM (AID 2426;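 active = fluorescence ratio normalized to control raised more than 50% in primary screen plus both repeat runs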). The following applies: Fluo4 calcium fluorescence, at 10 µM; stronger effect = higher value.
Test [2] concerns transient receptor potential cation channel C4 beta (TRPC4), mouse. Briefly: activators of mouse TRPC4 channel, confirmation, cell-based, second round, Fluo4, HEK293 TRPC4beta/mu-opioid, 1 µM (AID 2461;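 active = primary screen active and over 50% activation in each of two duplicate runs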). The following applies: Fluo4 calcium fluorescence, at 1 µM; stronger effect = higher value.
Test [3] has as its system TRPC4 (transient receptor potential cation channel C4 beta), mouse. Briefly: positive allosteric modulators of mouse TRPC4, confirmation, cell-based, second round, Fluo-4, HEK293 TRPC4beta/mu-opioid, 1 µM (AID 2554;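 active = primary screen hit whose fluorescence ratio, in both repeats, exceeds the weak agonist control mean by 3 SD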). The following applies: DAMGO EC20, Fluo-4 calcium flux, at 1 µM; stronger effect = higher value. In general terms: Calcium flux is commonly read through the fluorescence of an indicator in the cells.

Test [4] deals with TRPC4 beta (transient receptor potential cation channel C4), mouse. Briefly: positive allosteric modulators of mouse TRPC4, confirmation, cell-based, Fluo-4, HEK293 TRPC4beta/mu-opioid (AID 2555;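 active = primary screen hit whose calcium fluorescence ratio, in both repeats, exceeds the weak agonist control mean by 3 SD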). The following applies: DAMGO EC20, Fluo-4 calcium flux, at 10 µM; stronger effect = higher value.
Test [5] has as its target Short transient receptor potential channel 4 (Mus musculus) (UniProt Q9QUQ5). In words: inhibitors of mouse TRPC4 channel, confirmation, cell-based, Fluo4, HEK293 TRPC4beta/mu-opioid (AID 2636;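 active = calcium signal cut by more than 3 SD below the full-agonist control yet still positive, in both repeats and the earlier primary screen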). The following applies: DAMGO, Fluo4 calcium flux, at 10 µM; stronger effect = higher value.
Test [6] has the same target. In words: inhibitors of mouse TRPC4 channel, confirmation, cell-based, second round, Fluo4, HEK293 TRPC4beta/mu-opioid, 1 µM (AID 2637).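 As to inhibition: percent of integrated ratio relative to wells lacking test compound.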 The note with it: Fluo4 calcium flux, DAMGO, at 1 µM; stronger effect = higher value.
Test [7] has the same target. In words: mouse TRPC4 channel activators, dose response, cell-based, HEK293 TRPC4/mu-opioid, Fluo-4 calcium (AID 434937;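 active = primary screen activator hit with a dose response curve and TRPC4 channel activation at any tested dose; inactive = no activation, no dose response, or not a primary hit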).
Test [8] deals with Short transient receptor potential channel 6 (Mus musculus) (UniProt Q61143). In words: inhibition of mouse TRPC6 channel, confirmation, selectivity assay for TRPC4 inhibitor project, cell-based, HEK293, membrane potential dye, duplicate (AID 434948;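 active = active in primary screen and both duplicates, each dropping signal beyond three positive-control SD with fluorescence still positive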). The following applies: HEK293 TRPC6, membrane potential dye fluorescence, at 10 µM, stimulated with maximal-effect acetylcholine; stronger effect = higher value.

Test [9] has the same target. In words: activation of mouse TRPC6 channel, confirmation, selectivity assay for TRPC4 activator project, cell-based, HEK293, membrane potential dye, duplicate (AID 434950;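 active = membrane potential signal rise above negative control mean plus 3 SD in both duplicates, also active in the earlier TRPC4 screen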). The note with it: HEK293 TRPC6, membrane potential fluorescence, at 10 µM; stronger effect = higher value.
Test [10] shares this target. Briefly: TRPC6 potentiation by TRPC4 potentiator hits, confirmation, selectivity assay for TRPC4 potentiator project, HEK293 cells, membrane potential dye, duplicate (AID 434952;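 active = compound raising the membrane signal above positive-control mean plus 3 SD in both repeats, and a primary screen hit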). The note with it: HEK293 TRPC6, membrane potential dye fluorescence, at 10 µM, maximal acetylcholine added after compound; stronger effect = higher value.
For test [11], the target named is Short transient receptor potential channel 4 (Mus musculus) (UniProt Q9QUQ5). In words: calcium flux activators in TRPC4/5HT1a cells, counter-screen for TRPC4 activator project, cell-based, second counter screen, HEK293 TRPC4/5HT1a, Fluo-4 (AID 434977;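 active = calcium signal rise above buffer-control mean plus 5 SD in both duplicates, and also a hit in the primary screen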). The note with it: Fluo-4 calcium flux, at 10 µM; stronger effect = higher value.
The nature of test [12]: calcium flux inhibitors in TRPC4/5HT1a cells, confirmation, counter-screen for TRPC4 inhibitor project, cell-based, second counter screen, HEK293 TRPC4/5HT1a, Fluo-4 (AID 434978;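 active = primary screen active whose calcium signal fell more than 3 SD beyond the full-serotonin control mean in both duplicate plates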;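 as to outcome: serotonin given first at submaximal then at maximal dose after compound preincubation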). The following applies: Fluo-4 calcium flux, at 10 µM, serotonin added to trigger calcium flux; stronger effect = higher value.
Test [13] has as its system TRPC4 (mouse), co-expressed with 5HT1a in HEK293. Briefly: calcium flux potentiators in TRPC4/5HT1a cells, confirmation, counter-screen for TRPC4 potentiator project, cell-based, second counter screen, HEK293 TRPC4/5HT1a, Fluo-4 (AID 434979;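 active = signal rise over 3 SD above mean of control wells given weak agonist, in both repeats and first screen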). The following applies: Fluo-4 calcium flux, at 10 µM, serotonin added at its EC20 dose; stronger effect = higher value.
Test [14] is described as follows: calcium flux activation in mu-opioid HEK293 cells, confirmation, counter-screen for TRPC4 activator project, cell-based, HEK293 mu-opioid receptor line (AID 449723;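 active = hit in primary screen, with calcium signal over 5 SD above buffer well mean in both duplicates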;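 also: counter screen cells carry the mu-opioid receptor alone and lack TRPC4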). The following applies: Fluo-4 calcium fluorescence, at 10 µM; stronger effect = higher value.
The nature of test [15]: calcium flux enhancement in mu-opioid HEK293 cells, confirmation, counter-screen for TRPC4 allosteric potentiator project, cell-based, HEK293 mu-opioid receptor line (AID 449724;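 active = calcium signal rise more than 3 SD above the low-dose agonist control mean, in both duplicate plates and the primary screen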). The note with it: Fluo-4 calcium flux, at 10 µM, compound added before EC20 DAMGO stimulus; stronger effect = higher value.
The target of test [16] is Short transient receptor potential channel 4 (Mus musculus) (UniProt Q9QUQ5). In words: TRPC4 positive allosteric modulators, dose response, cell-based, HEK293 TRPC4/mu-opioid, Fluo-4 calcium, EC20 DAMGO (AID 434941;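 active = earlier screen potentiator hit that boosts the TRPC4 ion channel at some dose, with a dose response; inactive = no potentiation, no dose response, or not a prior hit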;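 also: calcium entry triggered by an EC20 dose of DAMGO at the co-expressed mu-opioid receptor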).
A short description of test [17]: thallium flux activation in parental CHO cells, counter-screen for KCNQ1 potentiator project (AID 493006;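 active = duplicate-averaged activation above buffer control mean plus 5 SD of those controls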). The note with it: parental CHO-K1 cells, FluxOR thallium flux, at 10 µM; stronger effect = higher value. For orientation: The purpose of a counterscreen is to sort out artefacts and off-target activity.
The target of test [18] is Potassium voltage-gated channel subfamily KQT member 1 (Homo sapiens) (UniProt P51787). Briefly: KCNQ1 potassium channel potentiators, confirmation, FluxOR thallium flux, CHO cells, duplicates (AID 493007;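 active = potentiation averaged over duplicate wells exceeding buffer-only control mean by more than 3 SD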;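 as to outcome: cells depolarized by a potassium plus thallium sulfate stimulus after compound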;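 as to potentiation: 0% = buffer-only wells and 100% = R-L3 activator control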). The note with it: KCNQ1 cell line, FluxOR thallium flux fluorescence, at 10 µM; stronger effect = higher value, % of reference activator effect, buffer zero.
Test [19] concerns the target Potassium voltage-gated channel subfamily KQT member 2 (Rattus norvegicus) (UniProt O88943). Briefly: rat KCNQ2 channel potentiation, selectivity assay for KCNQ1 potentiator project, KCNQ2-CHO-K1 cells (AID 493009;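 active = mean duplicate potentiation above the buffer control mean plus 5 SD of buffer wells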;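 also: assay conditions were tuned for KCNQ1 rather than KCNQ2 modulators; signal is max minus min fluorescence divided by baseline after thallium stimulus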). The following applies: FluxOR thallium flux fluorescence, at 10 µM; stronger effect = higher value, scaled: buffer 0, activator control 100.
In test [20] the target is Potassium voltage-gated channel subfamily KQT member 1 (Homo sapiens) (UniProt P51787). In words: KCNQ1 channel current potentiators, confirmation, orthogonal assay for KCNQ1 potentiator project, IonWorks patch clamp, KCNQ1-CHO cells (AID 493184;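 active = current rise at least 3 SD above the untreated control mean in each of two repeat wells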). The note with it: automated patch clamp current, at 10 µM; stronger effect = higher value. For orientation: In patch-clamp work, channel activity is measured electrically.

Chain of Potassium voltage-gated channel subfamily KQT member 1 (Homo sapiens) (P51787 whole entry, looked up): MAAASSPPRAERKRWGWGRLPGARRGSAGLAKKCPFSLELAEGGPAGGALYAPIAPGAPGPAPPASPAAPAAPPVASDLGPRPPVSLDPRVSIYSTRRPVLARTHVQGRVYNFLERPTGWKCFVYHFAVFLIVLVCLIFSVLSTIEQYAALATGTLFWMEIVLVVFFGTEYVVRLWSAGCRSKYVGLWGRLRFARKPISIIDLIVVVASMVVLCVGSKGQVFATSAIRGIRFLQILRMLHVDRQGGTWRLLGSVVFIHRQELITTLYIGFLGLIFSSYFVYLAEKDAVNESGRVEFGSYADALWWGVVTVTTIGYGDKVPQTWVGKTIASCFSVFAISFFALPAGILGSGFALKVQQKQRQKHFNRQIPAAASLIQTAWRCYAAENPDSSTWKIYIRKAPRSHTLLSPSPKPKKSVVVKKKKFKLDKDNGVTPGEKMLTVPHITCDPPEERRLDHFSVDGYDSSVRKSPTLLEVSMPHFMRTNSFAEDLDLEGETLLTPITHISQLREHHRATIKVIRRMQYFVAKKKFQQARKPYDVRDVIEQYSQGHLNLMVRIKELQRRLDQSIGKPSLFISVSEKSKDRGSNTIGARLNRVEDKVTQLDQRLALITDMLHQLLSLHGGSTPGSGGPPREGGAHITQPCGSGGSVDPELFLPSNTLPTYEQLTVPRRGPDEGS
Chain of Short transient receptor potential channel 6 (Mus musculus) (Q61143 whole entry, looked up): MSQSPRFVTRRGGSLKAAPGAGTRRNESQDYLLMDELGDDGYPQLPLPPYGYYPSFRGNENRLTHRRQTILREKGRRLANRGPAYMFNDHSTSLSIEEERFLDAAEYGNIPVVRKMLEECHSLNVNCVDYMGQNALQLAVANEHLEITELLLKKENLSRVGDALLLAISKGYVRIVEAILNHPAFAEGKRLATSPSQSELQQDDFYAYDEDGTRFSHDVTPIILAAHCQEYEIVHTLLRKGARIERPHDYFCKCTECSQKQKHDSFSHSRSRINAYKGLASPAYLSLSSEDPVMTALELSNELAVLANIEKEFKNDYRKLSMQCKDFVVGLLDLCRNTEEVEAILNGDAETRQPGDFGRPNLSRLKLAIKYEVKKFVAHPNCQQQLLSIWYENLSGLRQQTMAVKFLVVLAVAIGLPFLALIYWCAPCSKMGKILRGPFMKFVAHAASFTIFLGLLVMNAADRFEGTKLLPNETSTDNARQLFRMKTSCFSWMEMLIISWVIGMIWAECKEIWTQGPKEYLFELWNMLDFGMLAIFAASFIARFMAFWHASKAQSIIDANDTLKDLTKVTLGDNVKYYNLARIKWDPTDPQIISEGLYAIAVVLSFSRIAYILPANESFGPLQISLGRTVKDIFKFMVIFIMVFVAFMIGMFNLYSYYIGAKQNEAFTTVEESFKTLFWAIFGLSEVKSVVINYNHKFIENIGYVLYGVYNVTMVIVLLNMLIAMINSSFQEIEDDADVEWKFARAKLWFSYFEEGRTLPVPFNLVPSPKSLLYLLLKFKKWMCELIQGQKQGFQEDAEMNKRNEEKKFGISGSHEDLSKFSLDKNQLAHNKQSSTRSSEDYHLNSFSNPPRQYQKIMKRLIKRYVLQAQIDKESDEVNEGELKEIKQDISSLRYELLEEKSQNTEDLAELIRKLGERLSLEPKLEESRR
Chain of Potassium voltage-gated channel subfamily KQT member 2 (Rattus norvegicus) (O88943 whole entry, looked up): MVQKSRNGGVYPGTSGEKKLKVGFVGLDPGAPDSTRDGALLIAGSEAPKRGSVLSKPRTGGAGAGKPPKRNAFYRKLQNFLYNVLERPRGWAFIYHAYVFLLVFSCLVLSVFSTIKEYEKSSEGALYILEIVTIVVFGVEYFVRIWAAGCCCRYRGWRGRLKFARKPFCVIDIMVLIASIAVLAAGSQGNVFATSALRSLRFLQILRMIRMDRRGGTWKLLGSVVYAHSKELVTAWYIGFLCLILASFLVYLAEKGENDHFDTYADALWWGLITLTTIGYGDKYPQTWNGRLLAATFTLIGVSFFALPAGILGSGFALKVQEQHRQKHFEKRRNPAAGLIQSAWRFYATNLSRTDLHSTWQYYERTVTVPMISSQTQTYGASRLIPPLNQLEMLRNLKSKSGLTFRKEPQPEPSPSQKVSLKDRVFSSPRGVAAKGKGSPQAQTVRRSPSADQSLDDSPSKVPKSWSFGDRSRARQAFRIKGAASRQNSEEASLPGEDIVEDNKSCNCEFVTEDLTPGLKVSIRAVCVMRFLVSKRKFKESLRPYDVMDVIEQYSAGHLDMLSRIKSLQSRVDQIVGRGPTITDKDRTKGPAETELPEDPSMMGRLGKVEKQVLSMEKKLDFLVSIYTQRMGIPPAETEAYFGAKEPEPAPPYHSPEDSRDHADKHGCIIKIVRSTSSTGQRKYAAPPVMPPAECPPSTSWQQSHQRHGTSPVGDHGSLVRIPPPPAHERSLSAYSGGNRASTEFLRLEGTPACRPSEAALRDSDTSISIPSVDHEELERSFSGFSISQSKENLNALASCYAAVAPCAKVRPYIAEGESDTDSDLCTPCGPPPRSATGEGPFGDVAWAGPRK
Chain of Short transient receptor potential channel 4 (Mus musculus) (Q9QUQ5 whole entry, looked up): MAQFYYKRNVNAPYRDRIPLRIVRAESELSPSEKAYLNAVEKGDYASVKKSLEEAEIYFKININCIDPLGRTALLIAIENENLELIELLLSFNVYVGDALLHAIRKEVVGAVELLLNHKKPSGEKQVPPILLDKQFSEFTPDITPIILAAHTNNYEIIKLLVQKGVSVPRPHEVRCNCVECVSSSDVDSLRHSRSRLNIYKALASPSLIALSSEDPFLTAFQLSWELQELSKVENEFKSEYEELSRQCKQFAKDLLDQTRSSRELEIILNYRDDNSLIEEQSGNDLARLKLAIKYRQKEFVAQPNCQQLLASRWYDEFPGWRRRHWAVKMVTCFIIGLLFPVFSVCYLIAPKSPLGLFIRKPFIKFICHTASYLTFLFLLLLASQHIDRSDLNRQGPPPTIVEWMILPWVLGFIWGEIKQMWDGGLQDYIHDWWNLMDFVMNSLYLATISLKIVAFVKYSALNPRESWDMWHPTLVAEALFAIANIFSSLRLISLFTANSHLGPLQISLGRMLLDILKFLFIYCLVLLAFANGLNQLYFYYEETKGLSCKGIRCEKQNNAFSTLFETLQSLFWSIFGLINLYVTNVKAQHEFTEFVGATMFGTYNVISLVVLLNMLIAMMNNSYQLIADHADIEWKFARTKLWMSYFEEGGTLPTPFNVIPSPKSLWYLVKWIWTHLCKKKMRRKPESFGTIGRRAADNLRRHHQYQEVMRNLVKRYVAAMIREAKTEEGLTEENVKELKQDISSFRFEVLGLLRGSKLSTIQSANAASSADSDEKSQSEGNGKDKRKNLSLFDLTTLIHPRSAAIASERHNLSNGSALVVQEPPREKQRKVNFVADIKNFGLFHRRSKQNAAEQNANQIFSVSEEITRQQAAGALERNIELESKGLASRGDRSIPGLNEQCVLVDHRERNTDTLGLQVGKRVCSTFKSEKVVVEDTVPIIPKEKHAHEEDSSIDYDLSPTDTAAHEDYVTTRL

Turning to `Cc1cc2oc(C(=O)N(Cc3ccccc3)C3CCS(=O)(=O)C3)cc(=O)c2cc1Cl` (stereo unspecified), the result in test [1], in [2], in test [3], in test [5], in [6] and in test [7] was inactive. Further, the compound was classed as inactive in test [8], in test [9], in test [10], in test [11], in [12] and in test [14]. The result in test [15] was inactive. In addition, the potentiation in [4] is 47% (active); in [13] it was 68.1% (active).
Take `CC(C1CC2CCC1C2)n1c(-c2cccs2)n[nH]c1=S` (stereo unspecified): the outcome in test [1], in test [2], in [3], in test [4], in test [6] and in [7] was inactive. Besides, the outcome in test [16], in [8], in [9], in test [10], in test [11] and in test [13] was inactive. The result in test [14], in [15], in test [17] and in [20] was inactive. Besides, the results for the inhibition in test [5] and in test [12] were 54% (active) and 34% (active), respectively. Further, the potentiation in test [18] was 48% (active); in test [19], 148% (active).
Regarding `COc1ccccc1C(=O)Nc1ccc2c(c1)CCCN2C(=O)c1cccs1`, the outcome in test [1], in test [2], in [3], in test [4], in test [5] and in test [6] was inactive. For the same compound, the outcome in test [7], in test [16], in [8], in test [9], in test [10] and in test [11] was inactive. The result in test [12], in test [13], in test [14] and in test [15] was inactive.
As for `O=C(O)c1ccc(Cl)cc1Nc1nc2cc(Cl)ccc2o1`, the result in test [1], in test [2], in [3], in test [4], in test [6] and in test [7] was inactive. Further, the result in test [16], in test [8], in test [9], in test [10], in test [11] and in [13] was inactive. Besides, the result in [14], in test [15], in test [17], in test [19] and in test [20] was inactive. The inhibition in test [5] is 98% (active); in [12] it was 9.42% (active). Moreover, the potentiation in [18] is 24.5% (active).
For `O=C(NCc1ccccc1)C1=C[C@H](c2ccc(C(F)(F)F)cc2)C[C@H](OCc2ccc(CO)cc2)O1`, the outcome in test [1], in test [2], in test [3], in test [5], in [6] and in test [7] was inactive. Also, the call in test [8], in [9], in test [10], in test [11], in test [12] and in [14] was inactive. In addition, the outcome in test [15] was inactive. Besides, the potentiation in test [4] is 51% (active); in test [13], 111% (active).
Consider `COc1cc(NS(=O)(=O)c2ccc3ccccc3c2)c2ncccc2c1`, for which the outcome in test [1], in test [2], in test [3], in test [4], in test [6] and in test [7] was inactive. The result in test [16], in [8], in [9], in test [10], in test [11] and in test [13] was inactive. Further, the outcome in test [14], in test [15], in test [17] and in test [20] was inactive. Also, the inhibition in [5] is 70% (active); in test [12] it was 23.4% (active). Besides, the values for the potentiation in [18] and in test [19] were 47% (active) and 154% (active), respectively.
Turning to `CCCc1nc2oc3c(NCCN(C)C)ncnc3c2c2c1CCCC2`, the result in test [1], in test [2], in [3], in [4], in test [7] and in [16] was inactive. In addition, the result in test [8], in [9], in test [10], in test [11], in test [13] and in [14] was inactive. The outcome in test [15], in test [17], in test [18], in test [19] and in test [20] was inactive. Also, the inhibition was 86% (active) in test [5], 37% (active) in test [6] and 13.5% (active) in test [12].
